# Akt phos inh – inhibitors of Akt phosphorylation | actives 0.32% (n = 360,000) | Neuro2A IGF-stimulated pAkt S473 HTRF, 20 min; stronger effect = lower value | activity change, % for hits at 50 µM; in the data active means activity change below about -80%; inconclusive means mostly about -51% to -80%; further: on the % scale 0 is the no-effect control and ±100 the full control effect
#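 Single-point screen (50 µM final compound) in Neuro2A cells stimulated 20 min with 6 nM IGF at 37 deg C. After lysis, Ser473-phosphorylated Akt read by HTRF (ex 330 nm, em 615/665 nm) as the 665/615 ratio.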
# RXFP1 agonist – agonists of human relaxin receptor RXFP1 | HEK293T-RXFP1 cAMP TR-FRET, 30 min; response scale: percent of porcine relaxin response, buffer zero | Potency, µM (doses to about 57.5 µM), for inactives: top-dose activation, actives largely listed as activators | actives 0.3% (n = 370,000); active means well fitted activation curve with a large enough effect; inconclusive means small, poorly fitted or top-dose-only effect; further: potency means the concentration at half of the fitted maximal effect; on the % scale 0 is the no-effect control and ±100 the full control effect; nearly all actives have a fitted effect of over 60% in size
# Target sequence (Q9HBX9 whole entry, looked up): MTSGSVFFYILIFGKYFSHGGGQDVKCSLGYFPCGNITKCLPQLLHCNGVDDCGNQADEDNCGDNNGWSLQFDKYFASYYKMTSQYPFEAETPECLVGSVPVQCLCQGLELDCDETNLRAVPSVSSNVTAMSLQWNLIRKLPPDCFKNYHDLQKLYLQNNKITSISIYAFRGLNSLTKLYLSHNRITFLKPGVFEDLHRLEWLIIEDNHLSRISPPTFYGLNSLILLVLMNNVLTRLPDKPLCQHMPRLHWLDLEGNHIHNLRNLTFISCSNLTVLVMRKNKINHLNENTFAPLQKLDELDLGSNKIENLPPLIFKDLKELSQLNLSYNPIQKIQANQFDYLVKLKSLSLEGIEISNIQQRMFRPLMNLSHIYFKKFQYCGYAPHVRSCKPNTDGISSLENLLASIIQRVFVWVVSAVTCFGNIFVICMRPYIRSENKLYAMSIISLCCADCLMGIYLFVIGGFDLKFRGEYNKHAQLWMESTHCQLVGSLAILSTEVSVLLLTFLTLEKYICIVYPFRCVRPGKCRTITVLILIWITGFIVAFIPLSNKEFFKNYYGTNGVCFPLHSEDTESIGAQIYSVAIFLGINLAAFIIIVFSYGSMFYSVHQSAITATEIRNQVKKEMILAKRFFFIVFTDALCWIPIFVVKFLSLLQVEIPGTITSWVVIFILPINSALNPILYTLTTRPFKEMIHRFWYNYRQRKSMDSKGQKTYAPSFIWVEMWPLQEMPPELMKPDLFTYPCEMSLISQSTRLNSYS
#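 Agonist response is measured as cAMP accumulation in an RXFP1-transfected HEK293T line under PDE4 inhibition. Values are scaled between buffer-only and 29 nM porcine relaxin, and EC50s come from standard Hill equation fits.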
# gsp agonist – gsp mutant agonism | actives 0.13% (n = 340,000) | AID 624287 | gsp mutant cells, cAMP HTRF, 30 min | Potency, µM (series often up to 76.9 µM), without a hit: top-dose activation (cAMP increase), hits mostly activators; active means well fitted activation curve with a large enough effect; inconclusive means small, poorly fitted or top-dose-only effect, or another doubt; inactive means no such curve, though single readings can be large or run the other way; cell line not stated here;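 further: phosphodiesterase inhibitor Ro 20-1724 added with compounds to block cAMP breakdown; potency means the concentration at half of the fitted maximal effect; nearly all actives have a fitted effect of over 60% in size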
#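 Cells in DMEM/10% FBS with G418 were pretreated with compounds in DMSO plus […] (300 uM stock) for 30 min at 37C. cAMP was measured by HTRF (cAMP-d2 plus anti-cAMP antibody-K) after 30 min at room temperature.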
# gsp antag – antagonists of gsp mutant (McCune-Albright syndrome) | actives 0.4% (n = 340,000) | AID 624288 | Potency, µM (highest dose often 76.9 µM), inactives show top-dose activity change, negative = inhibition, actives largely listed as inhibitors | gsp-mutant cells, cAMP HTRF, 30 min; calls by dose curve; cell line not stated here;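 further: intracellular cAMP measured with PDE inhibitor Ro 20-1724 present during compound exposure; potency means the concentration at half of the fitted maximal effect; on the % scale 0 is the no-effect control and ±100 the full control effect; nearly all actives have a fitted effect of over 65% in size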
#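 Cells in G418 medium, seeded 16-24 h, 37C; buffer exchange to DPBS + 1 mM CaCl2, 0.5 mM MgCl2, 0.05% BSA; cpds in DMSO + […] (300 uM stock), 30 min 37C; HTRF cAMP detection.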
# RXFP1 antagonist – blocks the human relaxin receptor RXFP1 | Q9HBX9 | HEK293-RXFP1, relaxin-stimulated cAMP HTRF, 30 min; stronger effect = lower value | activity change, negative = inhibition, % at 57.5 µM | actives 0.59% (n = 350,000);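 active means activity change of -60% or lower, but not beyond a set lower limit; inconclusive means change between -60% and -40%, or beyond the set limit; inactive means change above -40%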; further: on the % scale 0 is the no-effect control and ±100 the full control effect
# Active calls of the source: *; i = inactive; ? = inconclusive; · = not tested or not shown; ! = not active in a repeat; [ ] = remark or other dose. An excerpt weighted towards active compounds, which were near 1.3% of everything screened.
SMILES,Akt phos inh,RXFP1 agonist,gsp agonist,gsp antag,RXFP1 antagonist
CN(C(=S)Nc1ccc(SC(F)F)cc1)C(c1ccccc1)c1ccccc1,i,2.4%,2.1%,6.31µM*,-20.8
CCCCn1cnc2c(c(-c3ccccc3)c(-c3ccccc3)n2Cc2ccco2)c1=N,i,-0.7%,6.4%[15.4 µM],5.3%,-9.9
CCn1c(CNC(=O)c2ccc(OC)cc2)nnc1SCC(=O)Nc1ccc(C)cc1,·,-1.2%,·,·,·
Cc1cc(-c2ccc(S(=O)(=O)NCc3ccc(F)cc3)cc2)on1,i,2.2%,-47.9%,0.794µM*,-0.5
CCOc1ccc(N(CC)S(=O)(=O)c2cc(Br)cc3c2N(C(C)=O)C(C)C3)cc1 (stereo not given),·,0.1%,·,·,·
COC(=O)c1cc(S(N)(=O)=O)ccc1OC,·,·,·,·,-12.4
COc1ccccc1NC(=O)c1ccccc1NC(=O)c1ccccc1,·,0.9%,·,·,-13.5
Cc1csc(=O)n1CCC(=O)OCC(=O)c1c(N)n(C)c(=O)n(C)c1=O,i,24.6%,25.1µM*,2.4%,12.8
COC(=O)C1CCN(C(=O)c2cc(-c3ccc(Cl)s3)nc3ccccc23)CC1,i,7.9%,?,31.6µM*,-27.9
COc1cccc(-c2cc3c(=O)n(-c4ccccc4)c(=S)[nH]c3s2)c1,i,?,11.2µM*,18.9%,-3.0
COCCCN(Cc1ccco1)C(=O)c1cc2c(s1)-c1ccccc1OC2,·,6.0%,·,·,·
CCc1ccccc1NS(=O)(=O)c1ccc2c(c1)CC(=O)N2,·,-0.2%,·,·,·
COc1ccc(-c2onc(C)c2C)cc1S(=O)(=O)N(C)Cc1ccccc1,·,-2.2%,·,·,-2.8
CCOCCCNC(=O)c1ccc(-n2c(=S)[nH]c3ccccc3c2=O)cc1,i,-1.4%,5.5%[15.4 µM],-57.8%,-89.7*
Cc1cc(C)c2sc(N(CCCN(C)C)C(=O)c3ccc(S(=O)(=O)N(C)C4CCCCC4)cc3)nc2c1,i,0.2%,-2.1%[15.4 µM],11.1%,-84.4*
CCS(=O)(=O)NCCc1sc2nc(-c3ccc(OC)cc3)nn2c1C,·,1.2%,·,·,-2.7
COc1ccc(NC(=O)/C(Cl)=C(/Cl)S(=O)Cc2ccccc2Cl)cn1 (stereo not given),i,0.1%,-5.3%[15.4 µM],8.1%,-117.5*
C/C(N)=C(/C#N)C(=O)CSc1nnc(SCc2ccc(Cl)cc2)s1,i,4.6%,2.3%,?,-9.4
COCCCNCCOCCOc1ccc(Cl)cc1C(C)(C)C,i,0.6%,-11.2%,28.8%,-64.1*
CC1(C)OC(=O)C(=Cc2ccc(-c3ccc(S(N)(=O)=O)cc3)o2)C(=O)O1,i,0.7%,10.1%,?,-104.7*
N#C/C(=C\c1cccnc1)C(=O)Nc1cccc2ccccc12,i,-0.8%,?,10.1%,-67.2*
CCc1ccccc1NC(=O)C1CCN(c2nn3c(=O)cc(C)nc3s2)CC1,·,23.9%,·,·,·
CC(=O)Nc1scc(-c2ccccc2)[n+]1-c1ccc(C)cc1,i,21.4%,41.3%,50.1µM*,0.4
COC(=O)c1ccc(Nc2ncnc3c2nc2n3CCCC2)cc1,·,0.1%,·,·,13.0
O=C(Cc1ccccc1)NNC(=O)c1ccccc1C(=O)O,i,0.9%,?,11.2µM*,6.6
SMILES,Akt phos inh,RXFP1 agonist,gsp agonist,gsp antag,RXFP1 antagonist
COc1cc2c(cc1OC)C(C)N(C(=O)c1cc3c(s1)-c1ccccc1OC3)CC2 (stereo not given),i,1.4%,14.4%,-23.9%,-33.5
Cc1ccc(O)c(C(=O)c2cc(C#N)c(=O)n(Cc3ccccc3)c2)c1,i,0.6%,-11.1%,-17.3%,-90.3*
CCCCOc1cccc(C2/C(=C(\O)c3ccc4c(c3)OCCO4)C(=O)C(=O)N2CCN2CCOCC2)c1 (stereo not given),i,25.1µM*,15.8µM*,-2.8%,1.8
CCCCNC(=S)NCC(c1ccccc1)c1c[nH]c2ccccc12 (stereo not given),i,1.0%,-14.9%,-28.9%,-9.4
Oc1cccc(-c2c3nc(c(-c4cccc(O)c4)c4ccc([nH]4)c(-c4cccc(O)c4)c4nc(c(-c5cccc(O)c5)c5ccc2[nH]5)CC4)C=C3)c1,·,·,·,·,-100.3*
N=c1c(C(=O)NCc2ccc3c(c2)OCO3)cc2c(=O)n3ccccc3nc2n1CC1CCCO1 (stereo not given),i,19.3%,28.2µM*,-1.9%,-17.8
Cc1ccc(C)c(N2CCN(C(=O)C3CCN(c4nc(C)cc(C)n4)CC3)CC2)c1,·,-0.1%,-36.3%,35.5µM*,-0.7
COC(=O)C(C)(C)ONC(=O)Nc1ccccc1Br,i,0.5%,-18.1%,8.7%,·
COc1ccc2oc(=O)cc(CN3CCN(C(=O)c4ccccc4)CC3)c2c1,·,2.9%,·,·,-1.9
COc1ccc(S(=O)(=O)Nc2cccc(-c3ccc(N4CCCC4)nn3)c2)cc1F,·,0.8%,·,·,-3.1
C[C@@H](NC(=O)/C(C#N)=C/c1ccc(O)c(O)c1)c1ccccc1,i,-1.8%,·,-21.1%,·
C=CCN1C(=O)C(O)(CC(=O)c2ccccc2)c2ccccc21 (stereo not given),-109.3%*,0.1%,-23.9%,3.0%,-10.1
O=C(NCc1ccccc1)c1nc(S(=O)(=O)Cc2ccccc2)ncc1Cl,·,-0.3%,4.8%,-9.3%,-113.4*!
COc1cc(C2c3c(oc4ccccc4c3=O)C(=O)N2c2nccs2)ccc1O (stereo not given),i,0.0%,-41.1%[15.4 µM],1.7%,-105.0*
COc1ccc(C(O)(C2CCCCC2)C(CN2CCOCC2)c2ccccc2)cc1 (stereo not given),i,0.0%,-1.7%,-18.8%,-89.7*
COc1ccc2cc(CCN3C(=O)c4ccccc4C3=O)c(=O)[nH]c2c1,i,?,11.2µM*,8.4%,·
CCOC(=O)c1cc(-c2ccccc2)n(CC(=O)N(C)c2ccc(OC)cc2)c1C,·,-3.1%,·,·,-74.3*
CC1=NNC(=O)/C1=C\c1cn(-c2ccccc2)nc1-c1ccccc1,i,-4.7%,5.8%[15.4 µM],-11.2%,-72.9*
O=C(Nc1ccc(F)cc1)c1nc(S(=O)(=O)Cc2ccccc2)ncc1Cl,i,-2.4%,-36.8%,39.8µM*,-104.8*
Cc1cccc2nc(-c3cccnc3)c(Nc3ccc(C(C)C)cc3)n12,·,0.5%,·,·,-87.5*
COc1ccc(OC)c(NC(=O)CSc2nnc(C3CCCCC3)n2-c2ccccc2)c1,-110.8%*,0.1%,2.1%,-15.1%,2.3
COCCNC(=O)c1cn(C)c2ccc(S(=O)(=O)N(C)C3CCCCC3)cc2c1=O,i,0.8%,-14.9%,11.2µM*,·
CC(C)c1nnc(NC(=O)c2nc(S(=O)(=O)Cc3ccccc3F)ncc2Cl)s1,i,1.7%,-2.6%,?,-27.8
CC(=O)NC(c1cc(F)c2cccnc2c1O)C(C)C (stereo not given),·,-0.1%,·,·,·
CCc1cccc(C)c1NC(=O)CN1C(=O)c2c(c3ccccc3n2C)C1c1ccc(OC)cc1 (stereo not given),·,1.7%,·,·,-22.1
O=C1C2CC=CCC2C(=O)N1c1ccc(NCCc2ccc(O)cc2)c([N+](=O)[O-])c1 (stereo not given),i,-0.5%,9.9%[15.4 µM],31.6µM*,-5.6

# From PubChem BioAssay
